Results filed as inconclusive are left out. Active and inactive are the calls of the source. Unless noted, calls come from the whole dose curve; as a rule, active = well fitted curve in the direction sought with a large enough effect in the repeat runs; inconclusive = weak or mixed curves; inactive = no such curve, though single readings can be large; an effect the other way counts as inactive or inconclusive.
Tests used:
[1] = qHTS assay to test for compound auto fluorescence at 535 nm (green) in HEK293 cells (AID 720680)
[2] = qHTS assay to test for compound auto fluorescence at 460 nm (blue) in HEK293 cell free culture (AID 720681)
Summary of the method: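 Test compounds were pinned into cell-free culture medium (DMEM with 10% FBS) and fluorescence was read directly at Ex/Em 405/460 nm. Signals were expressed as fluorescence equivalents of triamterene, with DMSO vehicle as control.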

[3] = qHTS assay to test for compound auto fluorescence at 535 nm (green) in HEK293 cell free culture (AID 720682)
Summary of the method: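 No cells present: wells hold DMEM supplemented with 10% FBS, into which compound or vehicle is pinned. Green emission is then recorded (485 nm excitation, 535 nm emission) and scaled to fluorescein.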

[4] = qHTS assay to test for compound auto fluorescence at 590 nm (red) in HEK293 cell free culture (AID 720683)
Summary of the method: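 Tox21 10K library compounds were pinned into cell-free DMEM with 10% FBS and fluorescence was read at excitation 540 nm. Activity is expressed as Rose Bengal sodium equivalency.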

[5] = qHTS assay to test for compound auto fluorescence at 590 nm (red) in HepG2 cell free culture (AID 720684)
Summary of the method: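 Readout: intrinsic compound fluorescence at 590 nm emission after 540 nm excitation, scaled to Rose Bengal sodium. Matrix was cell-free MEM with 10% FBS; DMSO vehicle wells served as control.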

[6] = qHTS assay to test for compound auto fluorescence at 460 nm (blue) in HepG2 cell free culture (AID 720685)
Summary of the method: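 Cell-free plates of MEM plus 10% FBS received 23 nL compound or DMSO vehicle; blue-channel (405/460 nm) intensity scored against triamterene as reference fluorophore.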

[7] = qHTS assay to test for compound auto fluorescence at 535 nm (green) in HepG2 cell free culture (AID 720686)
[8] = qHTS assay to test for compound auto fluorescence at 460 nm (blue) in HepG2 cells (AID 720687)
Summary of the method: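 Cells (2,000/well in MEM with 10% FBS) attached overnight at 37 C, then were exposed to compound or DMSO for 1 hr at 37 C, 5% CO2. Fluorescence read at Ex/Em 405/460 nm, expressed as triamterene-equivalent signal.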

[9] = molecular target: Glucocorticoid receptor (Homo sapiens) (UniProt P04150); experiment: qHTS assay to identify small molecule agonists of the glucocorticoid receptor (GR) signaling pathway (AID 720691; active = well fitted activation curve with a large enough effect in the signal ratio in the repeat runs, not every such curve was filed as active; the % refers to the signal ratio)
Glucocorticoid receptor (Homo sapiens), sequence (P04150 whole entry, looked up): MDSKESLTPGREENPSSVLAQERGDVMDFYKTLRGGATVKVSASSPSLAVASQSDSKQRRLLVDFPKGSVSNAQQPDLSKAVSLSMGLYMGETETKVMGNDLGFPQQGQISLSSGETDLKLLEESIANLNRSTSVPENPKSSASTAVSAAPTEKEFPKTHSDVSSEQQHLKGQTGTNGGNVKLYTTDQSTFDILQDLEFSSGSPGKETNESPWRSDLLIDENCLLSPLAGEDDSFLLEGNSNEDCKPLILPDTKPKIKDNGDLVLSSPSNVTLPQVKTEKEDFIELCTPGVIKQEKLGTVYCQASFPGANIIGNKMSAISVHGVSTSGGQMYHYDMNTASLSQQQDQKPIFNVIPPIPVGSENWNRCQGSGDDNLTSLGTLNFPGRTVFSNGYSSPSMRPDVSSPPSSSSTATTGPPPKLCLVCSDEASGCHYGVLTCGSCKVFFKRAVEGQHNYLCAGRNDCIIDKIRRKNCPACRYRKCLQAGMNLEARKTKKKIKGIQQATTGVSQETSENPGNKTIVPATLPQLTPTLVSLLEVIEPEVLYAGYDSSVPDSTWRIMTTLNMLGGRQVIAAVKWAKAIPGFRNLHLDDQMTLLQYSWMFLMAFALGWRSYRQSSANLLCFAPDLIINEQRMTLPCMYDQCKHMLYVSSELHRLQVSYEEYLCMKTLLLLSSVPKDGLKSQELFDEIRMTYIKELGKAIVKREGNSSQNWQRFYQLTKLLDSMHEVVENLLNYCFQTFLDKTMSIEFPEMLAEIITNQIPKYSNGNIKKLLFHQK
Summary of the method: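 HeLa GR-bla reporter line; cells pre-incubated 4 h, compound in DMSO 18 h at 37 C; LiveBLAzer B/G FRET substrate 2 h RT; fluorescence intensity read-out.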

[10] = qHTS assay to identify small molecule antagonists of the glucocorticoid receptor (GR) signaling pathway - cell viability counter screen (AID 720693); note: nearly all actives have a fitted effect of over 55% in size
[11] = qHTS assay for identifying genotoxic compounds that show differential cytotoxicity against isogenic chicken DT40 cell lines with known DNA damage response pathways - wild type cell line (AID 743012); note: nearly all actives have a fitted effect of over 60% in size
Summary of the method: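 CellTiter-Glo luminescence readout of viability in wild type DT40 cells after 40 h compound exposure at 37 C/5% CO2; 300 cells/well; reagent incubated 30 min at room temperature before reading.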

[12] = qHTS assay for identifying genotoxic compounds that show differential cytotoxicity against isogenic chicken DT40 cell lines with known DNA damage response pathways - Rad54/Ku70 mutant cell line (AID 743015); note: nearly all actives have a fitted effect of over 60% in size
[13] = qHTS assay to identify small molecule antagonists of the androgen receptor (AR) signaling pathway - cell viability counter screen (AID 743033; note: nearly all actives have a fitted effect of over 45% in size)
[14] = qHTS assay to identify small molecule antagonists of the androgen receptor (AR) signaling pathway using the MDA cell line - cell viability counter screen (AID 743041; note: nearly all actives have a fitted effect of over 45% in size)
Summary of the method: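 qHTS viability read-out; MDA-kb2 AR-luc; R1881-stimulated; 16 h exposure at 37C, 0% CO2; CellTiter-Fluor, 30 min; fluorescence intensity.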

[15] = qHTS assay for identifying genotoxic compounds that show differential cytotoxicity against isogenic chicken DT40 cell lines with known DNA damage response pathways - Rev3 mutant cell line (AID 743014); note: nearly all actives have a fitted effect of over 55% in size
[16] = molecular target: Androgen receptor (Homo sapiens) (UniProt P10275); experiment: qHTS assay to identify small molecule antagonists of the androgen receptor (AR) signaling pathway (AID 743035; active = well fitted inhibition curve with a large enough effect in the signal ratio in the repeat runs, not every such curve was filed as active; the % refers to the signal ratio)
Androgen receptor (Homo sapiens), sequence (P10275 whole entry, looked up): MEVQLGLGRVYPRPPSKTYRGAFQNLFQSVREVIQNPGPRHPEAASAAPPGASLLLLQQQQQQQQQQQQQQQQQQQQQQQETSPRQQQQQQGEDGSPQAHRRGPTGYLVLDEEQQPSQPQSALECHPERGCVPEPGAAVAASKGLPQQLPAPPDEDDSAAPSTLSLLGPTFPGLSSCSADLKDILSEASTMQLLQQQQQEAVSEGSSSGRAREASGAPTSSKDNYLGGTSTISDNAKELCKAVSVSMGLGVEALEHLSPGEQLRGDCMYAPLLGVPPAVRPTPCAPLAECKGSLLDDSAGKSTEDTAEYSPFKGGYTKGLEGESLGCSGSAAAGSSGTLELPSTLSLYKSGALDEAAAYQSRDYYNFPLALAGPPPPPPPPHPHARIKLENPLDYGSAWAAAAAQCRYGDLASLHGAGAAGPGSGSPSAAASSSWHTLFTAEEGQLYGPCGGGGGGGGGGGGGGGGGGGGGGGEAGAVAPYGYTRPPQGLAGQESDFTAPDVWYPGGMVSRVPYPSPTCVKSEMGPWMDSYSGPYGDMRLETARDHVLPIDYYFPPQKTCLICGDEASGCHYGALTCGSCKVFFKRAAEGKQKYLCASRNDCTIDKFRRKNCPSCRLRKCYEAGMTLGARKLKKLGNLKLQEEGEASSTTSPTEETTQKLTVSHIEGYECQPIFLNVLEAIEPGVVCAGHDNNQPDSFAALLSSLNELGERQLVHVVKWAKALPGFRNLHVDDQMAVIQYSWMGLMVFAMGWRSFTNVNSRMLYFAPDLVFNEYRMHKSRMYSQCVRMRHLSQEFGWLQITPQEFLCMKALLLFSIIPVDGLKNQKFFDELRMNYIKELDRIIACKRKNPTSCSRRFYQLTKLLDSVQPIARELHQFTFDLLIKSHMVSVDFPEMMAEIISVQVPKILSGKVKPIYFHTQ
Summary of the method: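 AR-bla HEK293 reporter cells; 4 h settle at 37C/5% CO2; compound + R1881 agonist, 16 h at 37C; LiveBLAzer B/G FRET substrate 2 h RT; fluorescence intensity read. qHTS format.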

[17] = molecular target: Androgen receptor (Homo sapiens) (UniProt P10275); experiment: qHTS assay to identify small molecule agonists of the androgen receptor (AR) signaling pathway (AID 743036; active = well fitted activation curve with a large enough effect in the signal ratio in the repeat runs, with a control signal flat, not every such curve was filed as active; the % refers to the signal ratio)
Summary of the method: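 Quantitative HTS of the Tox21 10K library in HEK293 cells bearing a stably integrated UAS-controlled beta-lactamase reporter. Compound exposure lasted 16 h at 37C. Reporter activity was detected by FRET substrate fluorescence after 2 h at room temperature.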

[18] = molecular target: Androgen receptor (Homo sapiens) (UniProt P10275); experiment: qHTS assay to identify small molecule agonists of the androgen receptor (AR) signaling pathway using the MDA cell line (AID 743040; note: nearly all actives have a fitted effect of over 20% in size)
Summary of the method: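 Agonist activity is measured as luciferase luminescence in human MDA-kb2 cells whose MMTV reporter responds to both AR and GR. Compounds in DMSO incubate 16 h at 37C, 0% CO2, and ONE-Glo is read after 30 min.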

[19] = molecular target: Androgen receptor (Homo sapiens) (UniProt P10275); experiment: qHTS assay to identify small molecule antagonists of the androgen receptor (AR) signaling pathway using the MDA cell line (AID 743042; note: nearly all actives have a fitted effect of over 55% in size)
Summary of the method: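 MDA-kb2 cells (human breast carcinoma, stably carrying an MMTV-luciferase reporter responsive to AR and GR) were plated at 3,000 cells/well and preincubated 5 hr at 37C, then given compound plus R1881 agonist for 16 h. ONE-Glo luminescence was read.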

Measured: Potency

N[C@H](Cc1c[nH]c2ccccc12)C(=O)O
inactive: [1] | [2] | [3] | [4] | [5] | [6] | [7] | [8] | [9] | [10] | [11] | [12] | [13] | [14]

CCNC(=S)NCC
inactive: [1] | [2] | [3] | [4] | [5] | [6] | [7] | [8] | [10] | [11] | [12] | [13] | [14]

CCCCCC(=O)O
inactive: [1] | [2] | [3] | [4] | [5] | [6] | [7] | [8] | [10] | [11] | [15] | [12] | [13] | [16] | [17] | [18] | [14] | [19]

OC1C(O)C(O)C(O)C(O)C1O (stereo unspecified)
inactive: [1] | [2] | [3] | [4] | [5] | [6] | [7] | [8] | [10] | [11] | [15] | [12] | [13] | [14]

CCO[Si](CCC#N)(OCC)OCC
inactive: [1] | [2] | [3] | [4] | [5] | [6] | [7] | [8] | [9] | [10] | [11] | [12] | [13] | [14]

O=C1c2ccccc2CCc2ccccc21
inactive: [1] | [2] | [3] | [4] | [5] | [6] | [7] | [8] | [10] | [13] | [14]

C[Si]1(C)O[Si](C)(C)O[Si](C)(C)O[Si](C)(C)O1
inactive: [1] | [2] | [3] | [4] | [5] | [6] | [7] | [8] | [10] | [11] | [12] | [13] | [14]

CCCCCCCCCCCCCCCC(=O)OC(C)C
inactive: [1] | [2] | [3] | [4] | [5] | [6] | [7] | [8] | [10] | [11] | [15] | [12] | [13] | [14]

CCCCCCCC=O
inactive: [1] | [2] | [3] | [4] | [5] | [6] | [7] | [8] | [10] | [11] | [12] | [13] | [14]

Clc1ccccn1
inactive: [1] | [2] | [3] | [4] | [5] | [6] | [7] | [8] | [10] | [11] | [12] | [13] | [14]

CC1(C)OC[C@@H]2O[C@@]3(C(=O)O)OC(C)(C)O[C@H]3[C@@H]2O1
inactive: [1] | [2] | [3] | [4] | [5] | [6] | [7] | [8] | [10] | [11] | [15] | [12] | [13] | [14]

From PubChem BioAssay (Tox21)
